# The source made the active and inactive calls.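 The calls were made as follows, unless noted: active = inhibition above 20% together with a positive visual image hit; inconclusive = visual image hit but inhibition not above 20%; inactive = no visual image hit.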
# Tests used:
# [1] = inhibitors of TNFa-induced NFkB p65 translocation, primary screen, imaging, HUVEC, MLSMR starter and 10KST1 sets (AID 438); details: HUVEC TNFa-induced p65 nuclear translocation; cell count: measured here: nuclei count (cytotoxicity indicator), at 2.08 µM; inhibition: at 2 µM, stronger effect = higher value, 0% TNFa-plus-vehicle, 100% no-TNFa wells;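 also: compound added about 3h40 before a 20 min TNFalpha stimulation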;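 as to inhibition: signal is the nuclear over cytoplasmic p65 intensity ratio per well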
# [2] = reduction of polyQ htt aggregates in cells – imaging, exon1htt(103Q)mCFP cells, high-content imaging, primary screen (AID 483;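 active = visual image review flags a hit and inhibition of aggregation exceeds 20%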;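 also: compound exposure lasted 3 days before fixation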;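 as to nuclei count: percent of the per-plate median nuclei count of sample wells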); details: exon1htt(103Q)mCFP cell line, aggregate imaging, at 2 µM; inhibition of aggregation: stronger effect = higher value; nuclei count: measured here: cell count, toxicity
# [3] = endothelial E-selectin expression blockers – imaging, HUVEC, immunofluorescence, MLSMR starter and 10KST1 sets, primary screen (AID 487;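 active = visually confirmed hit in the image check and inhibition above 20%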;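 as to inhibition: signal is fraction of cell area covered by stained E-selectin grains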;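 as to nuclei count: 100% = median nuclei count of all wells on the same plate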); details: HUVEC TNFalpha-induced E-selectin immunofluorescence imaging, at 2 µM; inhibition: stronger effect = higher value; nuclei count: measured here: cell number, toxicity
# [4] = target: Voltage-gated potassium channel subunit beta-2 (Rattus norvegicus) (UniProt P62483); assay: inhibitors of rat Kvbeta2 reductase activity – biochemical, NADPH fluorescence, primary screen (AID 622;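 active = fluorescence slope higher than the sample average by over 3 SD, cut at about -0.22 in these data, passing the limit was not always enough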;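 also: slope of raw intensity against log time taken from 70 to 1610 s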); details: recombinant KvBeta, 4-cyanobenzaldehyde reduction, at 10 µM, stronger effect = higher value
# Voltage-gated potassium channel subunit beta-2 (Rattus norvegicus), sequence (P62483 whole entry, looked up): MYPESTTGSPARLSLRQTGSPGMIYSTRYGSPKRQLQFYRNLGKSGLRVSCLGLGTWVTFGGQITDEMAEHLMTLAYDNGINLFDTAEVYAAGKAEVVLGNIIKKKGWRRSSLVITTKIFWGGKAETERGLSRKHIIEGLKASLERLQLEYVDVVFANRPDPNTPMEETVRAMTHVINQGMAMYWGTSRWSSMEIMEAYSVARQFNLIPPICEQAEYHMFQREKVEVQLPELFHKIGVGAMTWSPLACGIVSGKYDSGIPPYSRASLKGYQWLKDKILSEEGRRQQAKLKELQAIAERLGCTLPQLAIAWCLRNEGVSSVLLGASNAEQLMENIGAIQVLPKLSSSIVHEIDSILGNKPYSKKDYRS
# [5] = target: Voltage-gated potassium channel subunit beta-2 (Rattus norvegicus) (UniProt P62483); assay: enhancers of rat Kvbeta2 NADPH turnover – biochemical, NADPH fluorescence, primary screen (AID 623;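 active = NADPH fluorescence slope more negative than the mean of all samples by about 3 SD, 99.7% confidence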;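 also: fluorescence intensity change per second fitted from 20 to 320 s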); details: Recombinant KvBeta, NADPH fluorescence decrease slope, 10 min; at 10 µM; stronger effect = lower value
# [6] = target: Alpha-2C adrenergic receptor (Homo sapiens) (UniProt P18825); assay: compounds altering alpha2C-coupled GIRK flux – cell-based, HEK293 alpha2C/GIRK1/2, thallium flux, primary screen (AID 624;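 active = fluorescence slope after compound addition differing from the mean of all screened samples at 99.7% confidence, in either direction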;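 also: slope of fluorescence ratio to pre-addition baseline per second over 15 to 24 s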); details: thallium flux BTC fluorescence, at 10 µM, actives lie on both sides
# Alpha-2C adrenergic receptor (Homo sapiens), sequence (P18825 whole entry, looked up): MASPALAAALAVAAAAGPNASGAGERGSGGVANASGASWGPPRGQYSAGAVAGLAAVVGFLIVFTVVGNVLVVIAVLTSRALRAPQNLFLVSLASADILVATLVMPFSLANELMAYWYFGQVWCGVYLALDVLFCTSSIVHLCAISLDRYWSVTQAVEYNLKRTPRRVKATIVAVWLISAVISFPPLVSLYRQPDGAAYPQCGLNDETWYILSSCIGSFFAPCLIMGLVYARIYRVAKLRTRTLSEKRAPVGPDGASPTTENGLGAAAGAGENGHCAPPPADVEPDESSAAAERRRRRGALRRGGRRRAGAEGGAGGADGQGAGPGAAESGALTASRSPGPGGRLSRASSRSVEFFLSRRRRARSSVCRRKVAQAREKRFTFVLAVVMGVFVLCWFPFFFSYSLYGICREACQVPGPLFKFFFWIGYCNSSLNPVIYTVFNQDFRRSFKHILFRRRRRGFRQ
# [7] = blockers of RIG-like receptor reporter activation – cell-based, Sendai virus stimulus, luciferase, 10K MLSCN set, TLR/RLR signaling modifier project, primary screen (AID 602276;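 active = inhibition at or above 50% at 10 µM; inactive = inhibition below 50%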;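 also: firefly luciferase from ISG56 promoter only with Renilla not read in this screen; 0% = Sendai virus plus DMSO and 100% = medium plus DMSO without virus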); details: HEK293 RL24 IRF3 luciferase reporter, at 10 µM, stronger effect = higher value
# [8] = TLR3 IRF3 reporter activation blockers – cell-based, poly I:C stimulus, luciferase, 10K MLSCN set, primary screen (AID 602277;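 active = inhibition of the reporter signal at or above 50%; inactive = inhibition below 50%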); details: HEK293-TLR3 RL24 IRF3 luciferase reporter, at 10 µM, stronger effect = higher value
SMILES,cell count [1],inhibition [1],inhibition of aggregation [2],nuclei count [2] [%],inhibition [3],nuclei count [3] [%],fluorescence slope [4],NADPH fluorescence slope [5],slope [6],inhibition [7],inhibition [8]
Cc1ccc(S(=O)(=O)c2cc3c(=O)n4ccccc4nc3n(CC3CCCO3)c2=N)cc1C (stereo not drawn),716,-1.6% (inactive),-3.3% (inactive),88.2,0.8% (inactive),106,-0.439 (inactive),-3.3e-05 (inactive),0.00461 (inactive),13.6% (inactive),23.9% (inactive)
Nc1nc(-n2cnnc2)nn1-c1ccccc1,414,5.5% (inactive),-0.2% (inactive),97,-44% (inactive),118,-0.366 (inactive),-3e-05 (inactive),0.0053 (inactive),4.93% (inactive),4.43% (inactive)
Cc1nc(NC(=O)c2ccccc2)sc1-c1csc(NCc2ccco2)n1,301,-2.4% (inactive),0% (inactive),121,-13% (inactive),113,-0.185 (inactive),-1.9e-05 (inactive),0.0038 (inactive),5.26% (inactive),-13.8% (inactive)
C=CCn1c(-c2ccc(OC)cc2)nc2ccccc21,386,-3.5% (inactive),1% (inactive),96.1,-24.9% (inactive),86.4,-0.488 (inactive),-4.7e-05 (inactive),0.0046 (inactive),-24.1% (inactive),-54.6% (inactive)
CC1=C(C(=O)OCC(C)C)C(c2cc3c(cc2Br)OCO3)NC(=O)N1C (stereo not drawn),425,-3.6% (inactive),-13.3% (inactive),98.5,-103% (inactive),118,-0.44 (inactive),-3.6e-05 (inactive),0.00323 (inactive),11.4% (inactive),34.6% (inactive)
O=C(CSc1n[nH]c(-c2ccco2)n1)Nc1sc2c(c1C(=O)Nc1ccccc1)CCCC2,298,-4.3% (inactive),3.5% (inactive),88.7,-73.5% (inactive),91,-0.447 (inactive),-3.7e-05 (inactive),0.00332 (inactive),4.06% (inactive),21.7% (inactive)
CCN(CC)CCn1c2ccccc2c2nc(C)sc21,613,-3.3% (inactive),-5% (inactive),98.7,34% (inactive),86.3,-0.622 (inactive),-3.9e-06 (inactive),0.00718 (inactive),16.1% (inactive),21.2% (inactive)
O=C(c1cnc2n(c1=O)CCS2)N1CCc2ccccc21,529,9.1% (inactive),-15.5% (inactive),114,-39.6% (inactive),114,-0.51 (inactive),4.8e-06 (inactive),0.00669 (inactive),14.9% (inactive),27% (inactive)
O=C(NCc1ccccc1)C1CCCN1S(=O)(=O)c1cccc2cccnc12 (stereo not drawn),521,-4.4% (inactive),-7.9% (inactive),67.5,-42.2% (inactive),111,-0.561 (inactive),3.4e-05 (inactive),0.00702 (inactive),3.4% (inactive),34.5% (inactive)
CCc1nnc(NC(=O)CSc2nnc(-c3cc4ccccc4cc3O)n2CC)s1,674,-7.8% (inactive),1.7% (inactive),109,-52.3% (inactive),125,-0.511 (inactive),2.5e-06 (inactive),0.00587 (inactive),7.37% (inactive),11.2% (inactive)
O=C(CSc1nnc(C2CC2)n1Cc1ccccc1)c1ccc(S(=O)(=O)N2CCOCC2)cc1,426,15.8% (inactive),1.1% (inactive),96.7,-55.3% (inactive),112,-0.412 (inactive),-0.000138 (inactive),0.00543 (inactive),13.7% (inactive),24% (inactive)
CCC(C)(NC(=O)CNC(C)=O)C(=O)NC1CCCCC1 (stereo not drawn),610,-15.7% (inactive),-1.1% (inactive),122,-24.9% (inactive),116,-0.472 (inactive),-0.000295 (inactive),0.00509 (inactive),-6.71% (inactive),-2.23% (inactive)
CCC1CCCCN1C(=O)CSc1nnc(-c2ccco2)o1 (stereo not drawn),368,4.2% (inactive),-17.6% (inactive),100,-80.6% (inactive),104,-0.487 (inactive),-7.3e-05 (inactive),0.00444 (inactive),-35.7% (inactive),-88.3% (inactive)
CN1CCN(Cc2nc3c(c(=O)n(C)c(=O)n3C)n2Cc2ccccc2Cl)CC1,746,-15.7% (inactive),4.7% (inactive),100,-14.4% (inactive),105,-0.409 (inactive),-2e-05 (inactive),0.00482 (inactive),4.15% (inactive),45.1% (inactive)
COC(=O)CCCCCc1ccc(C(C)=O)s1,350,-6.3% (inactive),10.5% (inactive),101,-65.9% (inactive),120,-0.496 (inactive),-3.1e-05 (inactive),0.00508 (inactive),16.6% (inactive),15.4% (inactive)
CC(C)N(C(=O)CSc1nnc(-c2cc3ccccc3cc2O)n1Cc1ccco1)C(C)C,836,6.2% (inactive),-6.1% (inactive),107,4.9% (inactive),102,-0.47 (inactive),-2.4e-05 (inactive),0.00627 (inactive),-4.55% (inactive),7.55% (inactive)
CC(=O)Nc1cccc(NC(=O)c2ccco2)c1,286,2.5% (inactive),-7.1% (inactive),122,-72.9% (inactive),131,-0.391 (inactive),2.6e-05 (inactive),0.00425 (inactive),5.39% (inactive),26.7% (inactive)
Cc1ccccc1OCc1nnc2n1CC(C)S2 (stereo not drawn),547,6.8% (inactive),-4.9% (inactive),131,-53.4% (inactive),105,-0.562 (inactive),-4e-05 (inactive),0.00737 (inactive),8.61% (inactive),13.6% (inactive)
COc1ccccc1OCC(=O)N1CCN(c2ccccc2OC)CC1,471,3% (inactive),5.3% (inactive),108,35.1% (inactive),107,-0.6 (inactive),-1.5e-05 (inactive),0.00684 (inactive),-19.3% (inactive),-1.87% (inactive)
CCOC(=O)c1sc(NC(=O)C2CC=CCC2C(=O)O)nc1C (stereo not drawn),406,2.5% (inactive),-2.8% (inactive),97.8,19.8% (inactive),105,-0.527 (inactive),5.4e-05 (inactive),0.00721 (inactive),21.8% (inactive),32.8% (inactive)
O=C(CN1CCN(c2ncccn2)CC1)Nc1ccccc1-n1cccc1,327,13.4% (inactive),16% (inactive),81.3,25.5% (inactive),93.4,-0.621 (inactive),-6.7e-06 (inactive),0.006 (inactive),14.7% (inactive),8.32% (inactive)
COC(=O)c1sc(S(=O)(=O)NCc2cccs2)c(C(=O)OC)c1C,608,-16.4% (inactive),0.4% (inactive),85.3,12.1% (inactive),101,-0.452 (inactive),-3.4e-06 (inactive),0.00602 (inactive),-0.645% (inactive),30.7% (inactive)
O=C(COc1ccc(F)cc1Br)N1CCc2ccccc21,414,-7% (inactive),5% (inactive),105,-49.2% (inactive),103,-0.46 (inactive),9.7e-05 (inactive),0.0054 (inactive),-38% (inactive),-100% (inactive)
CCC(=O)Nc1ccc2nc(SCC(=O)N3CCCC3)sc2c1,709,-23.3% (inactive),-2.1% (inactive),102,-56.1% (inactive),122,-0.503 (inactive),-2.8e-05 (inactive),0.00507 (inactive),-25.3% (inactive),-44.2% (inactive)
COC(=O)c1ccccc1NC(=O)C1CC(=O)N(c2ccc(F)cc2)C1 (stereo not drawn),321,6.5% (inactive),-18.4% (inactive),115,-16.8% (inactive),134,-0.604 (inactive),-3.1e-05 (inactive),0.00375 (inactive),14.7% (inactive),5.83% (inactive)
CCOC(=O)N1CCC(NC(=O)CS(=O)(=O)Cc2nc(-c3ccccc3C)oc2C)CC1,699,-7.5% (inactive),2.1% (inactive),96.6,-66.8% (inactive),119,-0.513 (inactive),-2.7e-05 (inactive),0.00671 (inactive),9.06% (inactive),-5.43% (inactive)
Nc1nc(-c2ccc(Cl)cc2)nn1C(=O)c1cccnc1,293,4.2% (inactive),-4.2% (inactive),96.8,40.8% (inactive),105,-0.397 (inactive),6.7e-06 (inactive),0.00507 (inactive),-0.966% (inactive),-2.82% (inactive)
CCOc1ccccc1NC(=O)NC1CCN(CC(=O)Nc2ccc3c(c2)OCCO3)CC1,285,-4.8% (inactive),2% (inactive),115,-0.8% (inactive),87.4,-0.499 (inactive),4.9e-05 (inactive),0.00583 (inactive),19.4% (inactive),26.5% (inactive)

# Source: PubChem BioAssay
